Screening data: PubChem, National Center for Advancing Translational Sciences (NCATS)
Hits are enriched below; roughly 9.9% of the tested compounds scored in any of these assays.
Tau fibril ThT = inhibitors of human tau fibril formation, thioflavin T binding | AID 1460 | recombinant tau K18 P301L, heparin-induced fibrillization, ThT fluorescence | 270,000 tested, 2.1% active | Potency, µM (doses to about 57.4 µM), without a hit: at the highest dose activity, negative = inhibition, hits mostly inhibitors; active = well fitted curve in the direction sought with a large enough effect; inconclusive = small, poorly fitted or top-dose-only effect, or another doubt; inactive = no such curve, though single readings can be large; an effect the other way counts as inactive or inconclusive; also: nearly all actives have a fitted effect of over 55% in size
Target sequence (P10636 561-689 P618L limits assumed): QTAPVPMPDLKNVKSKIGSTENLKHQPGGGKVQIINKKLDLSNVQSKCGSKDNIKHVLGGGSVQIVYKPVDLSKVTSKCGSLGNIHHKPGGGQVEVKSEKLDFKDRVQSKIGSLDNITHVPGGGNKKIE
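Heparin-induced fibrillization of the P301L-mutant K18 repeat-domain fragment of human tau was followed by ThT binding in quantitative high-throughput format.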
HPGD inh = HPGD (human) dehydrogenase inhibition; 150,000 tested, 4.3% active; Potency, µM, inactives show at the top dose activity change, negative = inhibition, most hits filed as inhibitors; purified HPGD, NADH fluorescence kinetic, PGE2 substrate; P15428
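20 nM HPGD preincubated 15 min at room temperature with compound in 50 mM Tris-HCl pH 8, 0.01% Tween 20. Started with 1 mM NAD+ and 30 uM prostaglandin E2; NADH fluorescence (360/450 nm) read 5 times over 30-s intervals, last minus first.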
KDM4E inh = inhibitors of human JMJD2E histone demethylase. JMJD2E catalytic domain, FDH-coupled NADH fluorescence (FDH is formaldehyde dehydrogenase). Potency, µM (doses to about 57.1 µM), for inactives: at the highest dose activity change, negative = inhibition, usual class: inhibitors. 230,000 tested, 1.6% active. AID 2147;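 also: 0% = wells with enzyme and -100% = buffer wells without enzyme; nearly all actives have a fitted effect of over 50% in size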
Tau fibril FP = tau fibrillization inhibition (FP); K18 P301L tau heparin fibrillization, Alexa594 FP, 6 h; Potency, µM (series often up to 57.7 µM), inactives show at the highest dose activity, negative = inhibition, usual class: inhibitors; 280,000 tested, 0.39% active; AID 1468; active = well fitted curve in the direction sought with a large enough effect; inconclusive = small, poorly fitted or top-dose-only effect, or another doubt; inactive = no such curve, though single readings can be large; an effect the other way counts as inactive or inconclusive; also: nearly all actives have a fitted effect of over 55% in size
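Human K18 P301L fragment (15 uM unlabeled plus 0.24 uM Alexa 594-labeled) in 100 mM sodium acetate pH 7 with compound, aggregation induced by 20 uM heparin for 6 hr at 37 C. ThT (30 uM) added for 1 hr, then Alexa 594 FP read.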
Tau fluor counter = counter-screen for tau fibril formation inhibitors; tau K18 P301L Alexa594 fluorescence, heparin fibrillization; Potency, µM (highest dose often 57.7 µM), for inactives: top-dose activity change, negative = decrease; 280,000 tested, 0.93% active; AID 1463; active = well fitted curve in the direction sought with a large enough effect; inconclusive = small, poorly fitted or top-dose-only effect, or another doubt; inactive = no such curve, though single readings can be large; an effect the other way counts as inactive or inconclusive; also: nearly all actives have a fitted effect of over 55% in size
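Human tau K18 P301L (15 uM unlabeled, 0.24 uM Alexa 594-labeled) in 100 mM sodium acetate pH 7 with 20 uM heparin, 6 hr at 37 C. ThT 30 uM added, 1 hr ambient; Alexa 594 FP and total fluorescence read at 555/632 nm.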
ALDH1A1 block = ALDH1A1 (human) enzyme inhibition; P00352; Purified ALDH1A1, NADH fluorescence, propionaldehyde substrate; Potency, µM (doses to about 75.3 µM), for the others: at the top dose activity, negative = inhibition, hits mostly inhibitors; 220,000 tested, 7.3% active;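 also: plate controls were no enzyme wells and a reference inhibitor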
Target sequence (P00352 whole entry, looked up): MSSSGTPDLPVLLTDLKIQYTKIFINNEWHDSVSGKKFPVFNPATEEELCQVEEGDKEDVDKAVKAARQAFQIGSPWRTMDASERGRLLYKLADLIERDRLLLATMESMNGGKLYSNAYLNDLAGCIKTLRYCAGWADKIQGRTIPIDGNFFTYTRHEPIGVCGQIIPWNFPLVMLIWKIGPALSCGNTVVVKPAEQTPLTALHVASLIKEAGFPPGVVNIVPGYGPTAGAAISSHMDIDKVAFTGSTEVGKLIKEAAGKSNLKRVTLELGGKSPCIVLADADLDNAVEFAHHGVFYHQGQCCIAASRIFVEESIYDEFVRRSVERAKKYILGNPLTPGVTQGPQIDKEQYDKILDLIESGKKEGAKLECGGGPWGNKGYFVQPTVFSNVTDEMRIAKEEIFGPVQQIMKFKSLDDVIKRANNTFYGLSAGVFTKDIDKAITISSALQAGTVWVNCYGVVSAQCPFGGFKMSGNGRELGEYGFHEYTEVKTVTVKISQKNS
Active calls of the source: *; ! = a repeat was not active; [ ] = remark or other dose. Unless noted, calls follow the shape of the dose curve; as a rule, active = well fitted inhibition curve with a large enough effect (not every such curve was filed as active); inconclusive = small, poorly fitted or top-dose-only effect, or another doubt; inactive = no such curve, though single readings can be large or run the other way. Unless noted, % is scaled to controls: 0 for no effect and ±100 for the full control effect; potency is read from the fitted curve at half-maximal effect.

`Cn1c(C(=O)N2CCCCCC2)cc2c(=O)n(C)c3ccccc3c21` gave Tau fibril ThT -7%, HPGD inh 2.8µM*, KDM4E inh -4%, Tau fibril FP -5%, Tau fluor counter -7% and ALDH1A1 block inconclusive.
For CCN(CC)C(=O)c1sc2[nH]c(=S)n(-c3ccccc3)c(=O)c2c1C the results were Tau fibril ThT -2%, HPGD inh 28µM*, KDM4E inh 2%, Tau fibril FP 2%, Tau fluor counter 0% and ALDH1A1 block inconclusive.
For CCOP(=O)(OCC)C(C#N)=C1SCN(c2ccc(Cl)cc2)CS1 the results were Tau fibril ThT 2µM*, HPGD inh 20µM*, KDM4E inh 2%, Tau fibril FP inconclusive, Tau fluor counter -25% and ALDH1A1 block -10%.
Screening C/C(=N\NC(=O)c1ccc(Br)cc1)C1C(=O)c2ccccc2C1=O returned Tau fibril ThT 4µM*, HPGD inh -16%, KDM4E inh inconclusive, Tau fibril FP inconclusive, Tau fluor counter inconclusive and ALDH1A1 block -2%.
`O=C(c1ccccc1)c1n[nH]c(-c2ccccc2)cc1=O` gave Tau fibril ThT -3%, KDM4E inh -10%, Tau fibril FP 9%, Tau fluor counter -2% and ALDH1A1 block inconclusive.
For O=C(NC1CCCC1)c1ccc2c(c1)N(Cc1ccccc1F)C(=O)c1ccccc1S2 the results were Tau fibril ThT 4%, Tau fibril FP -5% and Tau fluor counter -1%.
`C(=N\N(c1ccccc1)c1ccccc1)/c1ccc(N2CCOCC2)s1` gave Tau fibril ThT inconclusive, HPGD inh -11%, KDM4E inh -10%, Tau fibril FP 9%, Tau fluor counter inconclusive and ALDH1A1 block inconclusive.
OCC(CO)(CO)N=Cc1cc(Br)ccc1O was read as Tau fibril ThT 0%, HPGD inh -6%, KDM4E inh -17%, Tau fibril FP 1%, Tau fluor counter 5% and ALDH1A1 block 10%.
COc1cccc(C(=O)Nc2ccc3c(c2)C(=O)N(CCC(=O)O)C3=O)c1 was read as Tau fibril ThT -7%, HPGD inh -14%, KDM4E inh -5%, Tau fibril FP 4%, Tau fluor counter -2% and ALDH1A1 block 13%.
CN(C)CCCNc1cc(C(C)(C)C)nc2c(-c3ccc(Cl)cc3)cnn12 was read as Tau fibril ThT inconclusive, KDM4E inh inconclusive, Tau fibril FP 10% and Tau fluor counter 16µM*[quencher].
COc1ccc(-c2noc(-c3ccc(NC4CCCC4)c([N+](=O)[O-])c3)n2)cc1OC was read as Tau fibril ThT 9%, Tau fibril FP -7% and Tau fluor counter -19%.
`COC(=O)[C@@]1(Cc2ccccc2)[C@H]2c3cc(C(=O)N4CCCC4)n(Cc4ccccn4)c3C[C@H]2CN1C(=O)c1ccccc1` gave Tau fibril ThT -10%, HPGD inh -9%, KDM4E inh -10%, Tau fibril FP 1%, Tau fluor counter -1% and ALDH1A1 block -5%.
Screening CC(NC(=O)CSC(=S)N(C)C)C12CC3CC(CC(C3)C1)C2 (stereo unspecified) returned Tau fibril ThT -12%, KDM4E inh -3%, Tau fibril FP -11%, Tau fluor counter -11% and ALDH1A1 block 13µM*.
N#Cc1c(Sc2ncc(C(F)(F)F)cc2Cl)nsc1C/C=N\OCc1ccccc1Br was read as Tau fibril ThT inconclusive, HPGD inh -25%, KDM4E inh -2%, Tau fibril FP 0%, Tau fluor counter -30% and ALDH1A1 block 10µM*.
`COc1ccc(CNCCSc2nnnn2-c2ccccc2)cc1` gave Tau fibril ThT 6%, Tau fibril FP -16% and Tau fluor counter -6%.
For c1cnc(N2CCN(Cc3ccc4c(c3)OCO4)CC2)nc1 the results were Tau fibril ThT -9%, HPGD inh -22%, KDM4E inh 0%, Tau fibril FP -4%, Tau fluor counter -7% and ALDH1A1 block 2%.
Screening COc1ccc2c(CC(=O)OCC(=O)Nc3sc4c(c3C#N)CCC(C)C4)coc2c1 (stereo unspecified) returned Tau fibril ThT -6%, HPGD inh -19%, KDM4E inh 3%, Tau fibril FP -3%, Tau fluor counter -25% and ALDH1A1 block inconclusive.
`CCOC(=O)c1c(/N=C/c2cccc([N+](=O)[O-])c2O)sc(C)c1C` gave Tau fibril ThT inconclusive, HPGD inh inconclusive, KDM4E inh 0%, Tau fibril FP 4%, Tau fluor counter 13% and ALDH1A1 block 13µM*.
Screening S=C(NCCSCc1c(Cl)cccc1Cl)Nc1ccccc1 returned Tau fibril ThT -10%, HPGD inh 25µM*, KDM4E inh 1%, Tau fibril FP inconclusive, Tau fluor counter inconclusive and ALDH1A1 block inconclusive.
`O=C(NCCN1CCCCC1)c1ccc(-n2c(=O)c(=O)[nH]c3ccccc32)cc1` gave HPGD inh -8% and ALDH1A1 block 0%.
CCC(C)n1c(=S)[nH]c2c(sc3ccc([N+](=O)[O-])cc32)c1=O (stereo unspecified) was read as Tau fibril ThT inconclusive, HPGD inh -4%, KDM4E inh 8%, Tau fibril FP inconclusive, Tau fluor counter -11% and ALDH1A1 block 0%.
Screening CCc1[nH]nc2c1C(c1cccc(OC(=O)N3CCOCC3)c1)C(C#N)=C(N)O2 (stereo unspecified) returned Tau fibril ThT -8%, HPGD inh -12%, KDM4E inh 4%, Tau fibril FP 7%, Tau fluor counter 4% and ALDH1A1 block inconclusive.
C[C@@H](CNC(N)=O)NC(N)=O was read as HPGD inh -17% and ALDH1A1 block 4%[13.5 µM].
`COc1cccc2cc(-c3nc(-c4cccs4)cs3)c(=O)oc12` gave Tau fibril ThT inconclusive, HPGD inh -24%, KDM4E inh inconclusive, Tau fibril FP inconclusive, Tau fluor counter inconclusive and ALDH1A1 block -3%.
`CC(=O)N[C@@H](CS)C(=O)O` gave Tau fibril ThT inconclusive, HPGD inh -6%, KDM4E inh 25µM*!, Tau fibril FP -10%, Tau fluor counter -13% and ALDH1A1 block 2%.
Cc1ccccc1Nc1c(-c2ccco2)nc2c(C)cccn12 was read as Tau fibril ThT -14%, Tau fibril FP 1% and Tau fluor counter -29%.
For CCc1ccc(C(=O)NN(C(=O)c2ccc(CC)cc2)C(C)(C)C)cc1 the results were Tau fibril ThT 9%, HPGD inh 25µM*, KDM4E inh -4%, Tau fibril FP 8%, Tau fluor counter 7% and ALDH1A1 block -2%.
For COC(=O)c1ccc2c(=O)n(CCN3CCOCC3)c(=S)[nH]c2c1 the results were Tau fibril ThT -6%, HPGD inh -6%, KDM4E inh -5%, Tau fibril FP 5%, Tau fluor counter -7% and ALDH1A1 block 4µM*.
Screening Cc1cccc(-c2nc(CSCC(=O)N3CCN(c4ccccc4)CC3)c(C)o2)c1 returned Tau fibril ThT inconclusive, Tau fibril FP 0% and Tau fluor counter -24%.
